A selection: hits, their analogues and other compounds. The true share with any hit is near 4.2%.
BJeLR viability: MLPCN primary cell-based screen for lethality selective to Ras in HRASV12 cells; BJeLR (HRASV12) viability, CellTiter-Glo ATP luminescence, 48 h; inhibition, % (test concentration not listed); 300,000 compounds, 0.17% hits; AID 1554, 2009; in the data active = inhibition above about 50%
RecA intein inh: Mtb RecA intein splicing inhibitors, primary screen, biochemical, fluorescence, HTS. inhibition, % (test concentration not listed). 290,000 compounds, 0.75% hits. cell-free RecA intein splicing; in the data active = inhibition above about 30%
Target sequence (P9WHJ3 whole entry, looked up): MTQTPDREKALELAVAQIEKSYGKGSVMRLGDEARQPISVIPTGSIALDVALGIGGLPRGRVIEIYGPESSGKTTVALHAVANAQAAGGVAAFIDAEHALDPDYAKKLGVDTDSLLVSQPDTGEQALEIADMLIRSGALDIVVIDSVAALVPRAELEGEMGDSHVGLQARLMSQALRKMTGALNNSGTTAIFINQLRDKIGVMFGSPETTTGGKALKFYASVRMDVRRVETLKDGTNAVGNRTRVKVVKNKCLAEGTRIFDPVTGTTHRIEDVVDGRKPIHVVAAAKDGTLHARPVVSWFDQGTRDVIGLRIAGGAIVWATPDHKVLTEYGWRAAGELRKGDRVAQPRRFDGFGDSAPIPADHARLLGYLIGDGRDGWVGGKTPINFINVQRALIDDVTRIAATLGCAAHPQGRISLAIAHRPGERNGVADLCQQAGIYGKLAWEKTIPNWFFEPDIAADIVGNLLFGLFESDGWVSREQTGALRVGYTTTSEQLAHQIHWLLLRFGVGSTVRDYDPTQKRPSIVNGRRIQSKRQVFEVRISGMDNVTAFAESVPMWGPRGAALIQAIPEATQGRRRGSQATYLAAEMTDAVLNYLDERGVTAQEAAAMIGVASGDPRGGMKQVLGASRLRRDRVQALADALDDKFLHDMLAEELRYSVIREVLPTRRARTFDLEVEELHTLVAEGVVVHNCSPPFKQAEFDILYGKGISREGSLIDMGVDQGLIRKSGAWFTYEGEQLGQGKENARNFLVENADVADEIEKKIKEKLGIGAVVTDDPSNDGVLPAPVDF
PrPC TRFRET: inhibitors of human cell surface prion protein PrPC, primary screen, cell-based, TR-FRET | 370,000 compounds, 0.43% hits | inhibition, % at 13.8 µM | Major prion protein (Homo sapiens), P04156 | TR-FRET read-out | AID 720596, 2013; in the data active = inhibition above about 24%
GDH-TPI counter-1: GDH-TPI coupling enzyme inhibitors, primary screen, artefact control for M. tuberculosis FBA inhibitor project, biochemical, absorbance, full deck. GDH-TPI coupled enzyme counterscreen, NADH absorbance. inhibition, % at 4.8 µM. 360,000 compounds, 1.2% hits. AID 588335, 2011; in the data active = inhibition above about 30%
Mtb FBA inh: Mtb FBA enzyme inhibitors, primary screen, biochemical, fluorescence, strain H37Rv; 360,000 compounds, 2.3% hits; purified M. tuberculosis FBA, fluorescence read-out; AID 588726, 2011; inhibition, % at 1 µM
Mtb FBA confirm: M. tuberculosis aldolase blockers, biochemical, fluorescence, strain H37Rv, confirmation | shares compounds with Mtb FBA inh | purified M. tuberculosis FBA, fluorescence read-out | inhibition, % at 1 µM | 5,600 compounds, 78% hits
GDH-TPI counter-2: GDH-TPI coupling enzyme inhibitors, artefact control for M. tuberculosis FBA inhibitor project, biochemical, fluorescence, high throughput; shares compounds with Mtb FBA inh; GDH-TPI coupled enzyme counterscreen; inhibition, % at 1 µM; 5,600 compounds, 81% hits; in the data active = inhibition above about 10%
GDH-TPI dose: GDH-TPI coupling enzyme inhibitors, dose response, artefact control for M. tuberculosis FBA inhibitor project, biochemical, fluorescence, IC50; 170 compounds, 79% hits; AID 652145, 2013; GDH-TPI coupled enzyme assay, artifact counterscreen; IC50, µM; shares compounds with Mtb FBA inh; call rule not given here
Hits are given with their value; 0 = inactive; - = no result given; + = active, no number. Cut-off read from the data, not from the text of the source, unless noted: active = inhibition above about 27%; inactive = the rest.

SMILES	BJeLR viability	RecA intein inh	PrPC TRFRET	GDH-TPI counter-1	Mtb FBA inh	Mtb FBA confirm	GDH-TPI counter-2	others
C=CC[C@]12C[C@@]3(O[C@H](C4CCCCC4)N=C3C[C@H](c3ccc(OC)cc3)[C@H]1C)N(Cc1ccncc1)C2=O	-	-	0	-	-	-	-
Cc1ccc(-c2nc3ncccc3o2)cc1NC(=O)COc1ccccc1	0	0	0	0	0	-	-
COC(=O)[C@]12C[C@H](CC(=O)NCc3ccccc3)C(=O)N(Cc3cccc4ccccc34)C1=C[C@H](C1CCCC1)O[C@@H]2C	-	-	0	-	-	-	-
Cc1ccccc1Cn1cc(CN2[C@@H](CC(C)C)COc3cc(Br)ccc3S2(=O)=O)nn1	-	-	0	-	-	-	-
Brc1c(-c2ccc3c(c2)OCO3)nc2ncccn12	0	0	0	0	0	-	-
CCNC(=S)Nc1ccc2c(c1)c(=O)n(C)n2Cc1cccc(C(F)(F)F)c1	-	-	0	0	80	190	150
Nc1ccc2c(c1)[nH]c(=O)c1ccccc12	-	-	0	0	69.1	0	0
Cc1c(O[C@@H]2O[C@H](CO)[C@@H](O)[C@H](O)[C@H]2O)ccc2c1oc(=O)c1ccccc12	0	0	0	0	88	62	52
COc1ccc(C2Nc3ccccc3C(=O)N2c2ccccc2)cc1CN1CCOCC1 (stereo unspecified)	-	0	0	0	45	0	0
C[C@@H]1C[C@@H]2O[C@H]2CCCCC(=O)Cc2cc(O)cc(O)c2C(=O)O1	-	-	0	-	-	-	-
CC(C)(C)NC(=O)Nc1ccc2nccnc2c1	0	0	0	0	60.7	0	0
COc1ccc(-c2cc(C(=O)NCc3ccco3)c3ccccc3n2)cc1	0	0	0	0	28	-	+
CCCN(CCC)CCCNC(=O)c1cc2c(=O)[nH]c3ccccc3c2s1	0	0	0	0	70	+	194
Cc1ccc(Cn2c(=N)c(C(=O)NC3CCCC3)cc3c(=O)n4ccccc4nc32)cc1	0	0	-	0	53	99	98
CC(=O)Nc1cc2nc(C)n(Cc3ccc([N+](=O)[O-])cc3)c2nc1C	0	0	0	0	0	-	-
COc1ccc(CNC(=O)c2c(N)n(CCCN3CCOCC3)c3nc4ccccc4nc23)cc1	0	0	0	0	55	132	107
COc1ccc(N2CCN(c3nc4c(C)cccn4c(=O)c3/C=C(\C#N)C(N)=O)CC2)cc1	0	0	0	0	32	0	0
COCc1cc(C)nc(SCc2ccc([N+](=O)[O-])cc2)c1C#N	0	0	0	0	0	-	-
Cc1ccc(-n2c(Cc3cccs3)nnc2SCC(=O)Nc2cccc3ccccc23)cc1	-	-	0	-	-	-	-
COCCCNC(=O)C[C@H]1C[C@@]2(C(=O)OC)C(=C[C@H](COCc3ccccc3)O[C@@H]2C)N(Cc2ccccc2)C1=O	-	-	0	-	-	-	-
O=C(/C=C/c1cccs1)Nc1ccc([N+](=O)[O-])cc1	0	0	0	0	0	-	-
CCCCC1C(C#N)=C(C)NC2=C1C(=O)CC(C)(C)C2 (stereo unspecified)	0	0	0	0	57	63	45
COc1ccc(-c2cn3nc(SCC(=O)NC4CCCCC4)ccc3n2)cc1	0	0	0	0	28	74	41
OCCNc1nc(-c2ccccc2)c2cc(Cl)ccc2n1	0	0	0	0	39.1	122.5	104.4
O=C(Cn1c(-c2cncs2)nc2ccccc21)N1CCCCC1	-	-	0	-	-	-	-
SMILES	BJeLR viability	RecA intein inh	PrPC TRFRET	GDH-TPI counter-1	Mtb FBA inh	Mtb FBA confirm	GDH-TPI counter-2	others
CC(=O)c1c(C)[nH]c(C(=O)Nc2ccccc2C)c1C	-	-	0	-	-	-	-
CC(Oc1ccc(Cl)cc1)c1ccc(C#N)c(=O)[nH]1 (stereo unspecified)	0	0	0	0	33.5	122.9	97.0
Cc1ccccc1CN1CCCCC(NC(=O)c2ccc(F)c(F)c2)C1=O (stereo unspecified)	-	-	0	-	-	-	-
COCCNC(=S)N/N=C/c1ccc(OCc2ccc(C(=O)OC)cc2)cc1	0	0	0	0	0	-	-
CCN(CC)CCCNC(=O)c1cc2c(-c3cccc(OC)c3)nn(C)c2s1	0	0	0	0	58	102	87
COC(=O)[C@@H](NC(=O)NC1CCCCC1C)C(C)C (stereo partly specified)	0	0	0	0	0	-	-
Cc1oc(/C=N/NC(=O)CC2(C)OCCO2)cc1Br	0	0	0	0	0	-	-
CCNC(=O)/C(C#N)=C/c1c(N2CCN(C)CC2)nc2c(C)cccn2c1=O	0	0	0	0	59	96	73
O=C(c1cc(-c2ccco2)nc2ccccc12)N1CCCC(C(F)(F)F)C1 (stereo unspecified)	-	-	0	0	102	+	+
COc1ccc(C(=O)N(c2ccc(OC)cc2)S(=O)(=O)c2cccs2)cc1	0	0	0	0	0	-	-
N#Cc1nc(-c2ccco2)oc1N1CCOCC1	-	0	0	0	82	198	160
Cc1cccc(Oc2coc3cc(O)ccc3c2=O)c1	0	0	0	0	36.6	71.6	62.6
CC1CN(Cc2c(O)ccc3c(=O)c(-c4ccccc4)coc23)CC(C)O1 (stereo unspecified)	0	0	0	0	90	0	0
COC(CN(C(=O)CCl)C(C(=O)NC1CCCCC1)c1ccccc1C)OC (stereo unspecified)	0	0	0	0	0	-	-
C=CCN1[C@H](Cc2ccccc2)COc2cccc(N3CCCC3)c2S1(=O)=O	-	-	0	-	-	-	-
CCc1nnc(NC(=O)C2CCN(S(=O)(=O)Cc3ccccc3)CC2)s1	-	-	0	0	35	86	69
O=c1c2c(n3nnnc3n1Cc1ccc(Cl)cc1)-c1ccccc1CC21CCCC1	-	-	0	-	-	-	-
CCC(=O)c1cc2c(C)cc(=O)oc2c(C)c1O	0	0	0	0	0	-	-
CN(C)c1nc(OCCNC(=O)COc2ccccc2Cl)nc(N(C)C)n1	0	0	0	0	55	+	189
CCNC(=O)c1c(O)c2ccccc2[nH]c1=O	0	0	0	0	48.5	180.5	140.6
CCOc1ccc(Oc2c(Cl)c(Br)nn(Cc3cccc4ccccc34)c2=O)cc1	-	-	0	-	-	-	-
Cc1c(C)c2ccc(OCC(=O)N3CCN(c4ccccc4)CC3)cc2oc1=O	0	0	-	0	0	-	-
COC(=O)[C@]12C[C@H](CC(=O)NCC34CC5CC(CC(C5)C3)C4)C(=O)N(Cc3cccc4ccccc34)C1=C[C@H](COCc1ccccc1)O[C@@H]2C	-	-	0	-	-	-	-
